14 molecules from PubChem BioAssay can be followed below.

Each structure is given as a SMILES string.

The assay in a line: viability loss with induced miR-34 in A549 – imaging, A549 dox-inducible miR-34, nuclei and caspase counts, primary screen (AID 1347080). Also: test concentration not given here. As to conditions: A549 miR-34 inducible, Hoechst nuclei count, 48 h; measured here: total cells without miR-34 induction.
Consider `O=C(CN=C(c1ccccc1)c1ccccc1)OCc1ccccc1`, for which the cell count was found to be 6050. Regarding `CCCCC[C@@H](O)/C=C/[C@@H]1[C@H](C/C=C\CCCC(=O)O)[C@@H](O)C[C@H]1O`, the cell count turned out to be 6010. Regarding `CCCCCCCCCCCCCCCC(=O)OC[C@H](COP(=O)([O-])OCC[N+](C)(C)C)OC(=O)CCCCCCCCCCCCCCC`, the cell count came out at 6060. Molecule `CCCCC(C)(O)C/C=C/[C@H]1[C@H](O)CC(=O)[C@H]1CCCCCCC(=O)OC` (some centres undefined) showed a cell count of 5290.

`CCCCCC/C=C\CCCCCCCCCCOC(C)=O` displayed a cell count of 5900. Regarding `O=C(O)CCC/C=C\C[C@H]1[C@@H](O)CC(=O)[C@@H]1/C=C/[C@@H](O)COc1cccc(C(F)(F)F)c1`, the cell count came to 6490. As to `CCCCC/C=C\C=C\C(O)CCCCCCCC(=O)OC[C@@H](COC(=O)CCCCCCC/C=C\C=C\C(O)CCCCC)OC(=O)CCCCCCC/C=C\C=C\C(O)CCCCC` (some centres undefined), the cell count stood at 5740. `CCCCCCCC/C=C\CCCCCC(=O)O` displayed a cell count of 5860. Molecule `CCCCC[C@H](O)CC[C@@H]1[C@@H](C/C=C\CCCC(=O)O)[C@@H](O)C[C@H]1O` returned a cell count of 6610.

The molecule `CCCCCCCCCCCCCCCCCC(=O)NCCS(=O)(=O)O` yielded a cell count of 5530. In turn, `COc1cc(/C=C/c2ccc(Cl)cc2)cc(OC)c1` gave a cell count of 6070.

`C/C(O)=C1\C(=O)[C@@H]2[C@H]3c4c[nH]c5cccc(c45)C[C@H]3C(C)(C)N2C1=O` had a cell count of 2100. In the case of `CCCCC[C@H](O)/C=C/[C@@H]1[C@H]2CC(CCCCC(=O)O)O[C@H]2C[C@H]1O` (some centres undefined), the cell count was found to be 7150. Molecule `CCCCC/C=C\C/C=C\C/C=C\C/C=C\CCCC(=O)NC[C@]1(C)CCC[C@]2(C)c3ccc(C(C)C)cc3CC[C@@H]12` showed a cell count of 5580.
